# Assay results from PubChem BioAssay (NCI).
# Compounds without any hit were thinned out: in the full panel of roughly 83,000, 20% have a hit.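 Treatment: one concentration, 48 hours, 96-well format. Scoring: percent growth, with anything below 10 considered active.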 A number with no mark means an inactive call. The source made the active and inactive calls.
# Columns and labels:
# Test in all cases: NCI-60 one-dose screen, 48 h (100 = growth as untreated, 0 = no growth, -100 = all killed)
# Conditions in all cases: 10 µM unless noted
# [1] = system: NCI-H23 lung
# [2] = system: NCI-H226 lung
# [3] = system: NCI-H322M lung
# [4] = system: HOP-62 NSCLC
# [5] = system: NCI-H460 lung
# [6] = system: HOP-92 NSCLC
# [7] = system: NCI-H522 lung
# [8] = system: A549/ATCC NSCLC
# [9] = system: 786-0 renal
# [10] = system: DU-145 prostate
# [11] = system: K-562 leukemia
# [12] = system: MALME-3M melanoma
# [13] = system: MDA-MB-231 breast
# [14] = system: RXF 393 renal
# [15] = system: SF-268 CNS
# [16] = system: SF-295 CNS
# [17] = system: SF-539 CNS
# [18] = system: UACC-257 melanoma
# [19] = system: M14 melanoma
SMILES,growth [1],growth [2],growth [3],growth [4],growth [5],growth [6],growth [7],growth [8],growth [9],growth [10],growth [11],growth [12],growth [13],growth [14],growth [15],growth [16],growth [17],growth [18],growth [19]
N#C/C(=C\c1ccc2c(c1)OCO2)n1nnc2ccccc21,10.9%,8.93% (active),9.39% (active),28.7%,0.341% (active),-2.71% (active),14%,17.1%,6.58% (active),-38% (active),14.2%,25.8%,-31.9% (active),-44.8% (active),22.9%,-5.56% (active),-61.4% (active),64.4%,2.76% (active)
COc1cc2c(cc1OC)-c1ccc3cc4c(cc3c1N(CCCN(C)C)C2)OCO4,48.7%,57.6%,51.3%,38%,14.6%,9.04% (active),19.5%,20.2%,35%,38.9%,20.6%,58.2%,36.3%,35.1%,34%,42.7%,40.2%,34.6%,33.2%
CCOc1ccc(S(=O)(=O)c2ccc(C)cc2)c2c1no[n+]2[O-],82.4%,77.2%,92.7%,101%,86.4%,36.5%,57.1%,97.2%,79.6%,86.2%,46.1%,81.3%,81.2%,81.8%,99.1%,82.9%,87%,95.8%,93.4%
CC(=O)Nc1cccc(C2=CC(c3ccc(C)cc3)n3ncnc3N2)c1 (stereo not given),97.4%,92.7%,107%,101%,107%,77.7%,94.8%,108%,95%,102%,86.2%,119%,87.8%,96.4%,94%,114%,95.3%,112%,112%
CCNCCNc1cc(-c2ccc(C(=O)OC)cc2)c(C#N)c2nc3ccccc3n12,66.6%,87.8%,43.7%,68.4%,4.26% (active),71%,32.3%,11.9%,44.2%,38.1%,2.65% (active),88.5%,0.164% (active),16%,30.8%,-62.1% (active),-80.1% (active),53.1%,31.5%
N#Cc1c(-c2ccc(C(F)(F)F)cc2)cc(N2CC(O)C2)n2c1nc1ccccc12,67.7%,16.9%,60.8%,7.8% (active),27.8%,-3.02% (active),34.7%,48.1%,20.7%,71.4%,110%,-3.85% (active),39.2%,21.5%,32.7%,28.1%,36.2%,51.9%,80.6%
COc1cc2c(cc1OC)-c1ccc3cc4c(cc3c1N(CCCn1ccnc1)C2)OCO4,16.6%,51.9%,76.9%,24.9%,6.34% (active),26.8%,-19.1% (active),56.2%,35.1%,39.6%,20.4%,47.8%,56.7%,57.8%,34.4%,27.7%,13.3%,52.8%,27.1%
CCOC(=O)c1c(C)nc2c(c1N)/C(=C/c1ccc(OC)cc1)C(=O)N2Cc1ccc(F)cc1,-38.2% (active),8.52% (active),9.93% (active),-45.3% (active),2.95% (active),-55.6% (active),-69.6% (active),12%,-50.6% (active),-90.8% (active),4.12% (active),-21.3% (active),-54.7% (active),-78.6% (active),-23.6% (active),-1.56% (active),-20.5% (active),-52.7% (active),-56% (active)
COc1ccc2c(c1)/C(=C\c1sc(=S)[nH]c1O)C(C(=O)O)=N2,99.1%,99.3%,102%,116%,108%,91.6%,87.6%,99.8%,102%,99.2%,92.6%,94.7%,94.8%,95.2%,92.3%,103%,99.4%,96.7%,97%
Cc1nc2ccc(C(=O)NCc3cc(C(=O)O)c(C)o3)cc2nc1C,101%,100%,96.9%,77%,100%,90.8%,92.2%,91.4%,94.4%,105%,110%,93.4%,101%,97.4%,91.4%,102%,96.2%,87.2%,91.4%
O=C(NCCOCCOCCNc1cccc2c1C(=O)N(C1CCCNC1=O)C2=O)c1cc2c(o1)C(=O)c1ccccc1C2=O (stereo not given),-42.8% (active),-79.8% (active),-62.1% (active),-65.2% (active),-70.7% (active),22.2%,-52.7% (active),-45.5% (active),3.9% (active),-90.8% (active),9.04% (active),-94.9% (active),-2.54% (active),-35.4% (active),-9.46% (active),-91.9% (active),-86.2% (active),-84.1% (active),-52.7% (active)
COc1cc(-c2ccc(-c3ccc(C(=N)N)nc3)s2)cc(OC)c1OC,72.2%,102%,70.3%,67.9%,25.7%,49%,77%,61.3%,40.3%,49.9%,5.58% (active),24.7%,44.2%,77.1%,86.1%,40.1%,1.84% (active),92.9%,43.1%
C=C(C)[C@@H]1CC[C@]2(CO)CC[C@]3(C)[C@H](CC[C@@H]4[C@@]5(C)C=C(C#N)C(=O)C(C)(C)[C@@H]5CC[C@]43C)[C@@H]12,16.6%,25.6%,21.4%,23.2%,-7.1% (active),8.38% (active),24.1%,12.6%,14.8%,18.9%,7.75% (active),32.9%,15.9%,-61.2% (active),25.4%,-2.71% (active),20.5%,4.1% (active),15.8%
CCC(=O)OC1=C(C)SC2=NC(c3ccc(Cl)c(Cl)c3)=CC(c3cc(OC)c(OC)c(OC)c3)N21 (stereo not given),98.5%,95%,97.4%,95.9%,108%,67.9%,97.8%,105%,104%,114%,103%,104%,90.2%,91%,102%,94.8%,90.9%,–,106%
COC(=O)c1ccc(CSc2nnc(-c3ccncc3)o2)cc1,105%,102%,93.4%,92.4%,108%,108%,86.3%,99.9%,100%,114%,93.9%,103%,106%,122%,101%,109%,98.7%,99%,102%
CCCn1nc(-c2ccccc2)c2c(-c3ccccc3)onc2c1=O,85.6%,87.5%,95.4%,74.2%,98.1%,75.6%,62.6%,89%,94.1%,104%,29.1%,96.5%,81.6%,90.2%,89.2%,74.3%,85%,112%,57.2%

SMILES,growth [1],growth [2],growth [3],growth [4],growth [5],growth [6],growth [7],growth [8],growth [9],growth [10],growth [11],growth [12],growth [13],growth [14],growth [15],growth [16],growth [17],growth [18],growth [19]
N#Cc1cccc(-c2nc3ccccn3c2NCCN2CCOCC2)c1,98.6%,93.6%,87.1%,72.5%,98.8%,93%,85.8%,90.4%,96.1%,106%,97.3%,108%,94.6%,96.3%,90.3%,101%,92.2%,98.8%,89.9%
C=C1c2c(C)nn(-c3ccc(N)cc3)c2N(C)C23CC1C1(C)c4c(C)nn(-c5ccc(N)cc5)c4N(C)C(C)(CC12)C3 (stereo not given),93.6%,71.2%,92.1%,88.3%,57.2%,90.2%,62.3%,50.1%,81.1%,81.4%,42.9%,102%,89.2%,71.7%,76.5%,52.5%,100%,72.5%,61.6%
C=C(C)[C@@H]1CC[C@]2(C(=O)NCC(=O)O)CC[C@]3(C)[C@H](CC[C@@H]4[C@@]5(C)Cc6c([nH]c7ccccc67)C(C)(C)[C@@H]5CC[C@]43C)[C@@H]12,73.5%,87.8%,85.5%,58.5%,88.5%,81%,41.9%,67.1%,84.4%,93.5%,72.4%,107%,92%,91.2%,76.1%,56.2%,56.3%,87.1%,86.9%
CCN(CC)S(=O)(=O)c1ccc(O)c(NC(=O)c2[nH]c(C)c(C(C)=O)c2CCc2ccc(Cl)cc2)c1,19.6%,62.5%,54.7%,48.9%,50.2%,38.2%,11.9%,37.2%,73.4%,68.4%,29.8%,53%,50.6%,91.2%,55.4%,59.3%,64.5%,38.3%,56.8%
Cc1cnc(Nc2ccc(OCCN3CCCC3)cc2)nc1NCc1ccco1,70.9%,45.8%,81.9%,60.4%,72.8%,54.8%,70.1%,76.3%,60.7%,83.8%,12.9%,105%,55.6%,48%,68.5%,84%,68.7%,96%,96.3%
CCC(C)NCc1ccccc1 (stereo not given),97.1%,92.2%,98.1%,97.6%,102%,93.8%,66.7%,95.4%,98.6%,106%,98.1%,105%,96.4%,99.3%,98.9%,98.9%,102%,103%,96.9%
N=C(N)c1ccc(-c2ccc(-c3ccc(Cl)cc3Cl)o2)nc1,78%,96.9%,30.7%,29.1%,-63.2% (active),77.4%,30%,6.38% (active),-22% (active),24.1%,1.13% (active),90%,-38% (active),64.4%,80.1%,-62.8% (active),42.6%,91.4%,70.2%
CC(C)(C)OC(=O)N1Cc2cc3ccccc3nc2C1CO (stereo not given),85.9%,92.1%,104%,102%,107%,96.7%,110%,95.6%,95.8%,98.6%,133%,120%,96.6%,66.5%,102%,92.8%,95.7%,19.1%,98.7%
CC(C)N(CCOC(=O)Nc1ccccc1Cl)C(C)C,105%,86.3%,102%,93.3%,103%,84.4%,78.6%,98.4%,98.8%,105%,104%,104%,106%,108%,101%,104%,104%,99.1%,99.5%
COc1ccc(Oc2nc(Nc3ccc(N4CCOCC4)nc3)ncc2NC(=O)c2cc(OC)cc(OC)c2)cc1,97.9%,65%,88%,82.6%,82.3%,82.8%,52.1%,84.6%,67.4%,89.6%,49.8%,107%,81.9%,58.6%,82.2%,83.7%,78.2%,89.7%,72.8%
CCOC(=O)c1sc2ccc(NCc3nc[nH]c3C)cc2c1NC(=O)c1cc(OC)c(OC)c(OC)c1,85.7%,84.3%,91%,93.9%,92.6%,75.1%,84.8%,101%,84.8%,86.7%,44.2%,80.1%,73.3%,79.2%,98%,97.3%,91.7%,–,96.8%
COc1cc(C2C=C(c3cccc(NC(C)=O)c3)Nc3ncnn32)cc(OC)c1OC (stereo not given),29.8%,43.5%,37%,62.6%,14.6%,68.9%,-3.09% (active),45.5%,50.1%,2.4% (active),23.6%,25.6%,16.4%,-28.3% (active),36.9%,-58% (active),-5.24% (active),71.2%,20.4%
CN(C)CCCCNc1ccc(NCCCCN(C)C)c2c1C(=O)c1c(O)ccc(O)c1C2=O,-68.5% (active),102%,56.1%,69.4%,-79.1% (active),40.6%,-77.9% (active),-82.9% (active),-75.1% (active),58.3%,-54.5% (active),130%,-78.2% (active),-96% (active),76.2%,-81.5% (active),–,99.5%,-63.3% (active)
CCN(CC)N=Nc1nn(C(=O)Nc2ccc(Cc3ccccc3)cc2)c2ccc(Cl)cc12,90.4%,84%,82.5%,86.9%,25.7%,102%,67.3%,67.7%,59.5%,70.5%,22.3%,139%,102%,116%,76%,8.57% (active),77.7%,55.5%,22%
CN(C)CCOC(=O)Nc1ccc(Cl)cc1,102%,88.8%,92.2%,88.4%,106%,85.5%,64.9%,94.7%,94.2%,110%,90.5%,114%,93.8%,118%,105%,103%,102%,101%,90.5%
C[C@@H]1C(=O)N(C[C@H](Cc2ccccc2)N(Cc2ccccc2)Cc2ccccc2)[C@]1(Cc1ccccc1)C(=O)OC(C)(C)C,42%,47.8%,87.9%,81.6%,54%,46.3%,50.9%,60%,72.6%,77.6%,51.6%,88%,61.9%,68.5%,69.8%,40.3%,91%,45.1%,75.4%
